From the supplement of paper PMC6555819

Legend:
Experiment in all cases: PBM binding z-score (relative to random genomic background probes); higher = stronger binding; sequences stand for … in GC…GCGATTGACAGCGTAGAATGAAGG
[1] = tested on: RARg homodimer (NR concentration 270 nM)
How it was run: (§1)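 On custom Agilent 4×180K arrays, double-stranded probes with 34-nt variable regions carried direct-repeat seeds, single-nucleotide variants, half-site ablations or random human genomic background. Ligand-free nuclear receptor dimers were applied for 1 h, and binding was read with antibodies against each partner (one per run). Binding z-scores come from regression-normalized fluorescence, with the random background probes as reference.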

[2] = tested on: RXRa DBDmut IVT, anti-RXR (DBD mutation: RXRa K156A/R161A, NR concentration 90 nM)
How it was run: as §1

[3] = tested on: THRa:RXRa (NR concentration 90 nM, RXRa partner concentration 90 nM)
How it was run: as §1

[4] = tested on: THRa homodimer (NR concentration 90 nM)
How it was run: as §1

[5] = tested on: VDR homodimer (NR concentration 270 nM)
How it was run: as §1

Sequence | PBM binding z-score [1] | PBM binding z-score [2] | PBM binding z-score [3] | PBM binding z-score [4] | PBM binding z-score [5]
AGTCAAAGGTCATCTAGGTAACGTAAGATATGCT | 7.77 | 3.31 | 4.7 | 1.42 | 2.52
CCTACTGGGTCAAAGGTCATTGATTCCAATGCTC | 5.88 | 2.87 | 4.52 | 1.69 | 3.95
CGTCAAAGGTCAAGGTAACGTAACAGAAAGCAGC | 8.73 | 3.48 | 4.25 | 1.83 | 1.62
CAAACGAGGTCAAGGTCAAAGTCGGTTTGTGCCA | 8.18 | 4.52 |  | 4.79 | 6.15
ACTTAGGGGTCAACGAGGTTATAGCACGCGTATA | 7.64 | 4.82 |  | 1.8 | 6.45
TCTAGTAGGTCAAAGGTCACACACTCGAAATGCG | 7.76 | 2.77 | 4.73 | 2.3 | 3.32
CAAACAAGGTCACCGGAAGGTCAAAGTCCGCATG | 8.72 | 4.24 |  | 4.44 | 5.94
GCTTAGGGGTCAAAGGTTATAGCATGAATAGAAT | 7.06 | 4.82 | 4.68 | 0.683 | 4.44
ACTCGGAGGTCAAAGGTCAGAGCTACGCCAGTGA | 8.15 | 3.82 |  | 1.5 | 3.99
CAAACGAGGTCACAGAGGTCAAAGTCCGTGCGTA | 9.3 | 4.98 |  | 5.02 | 10.5
CTCGAAAGGTCATGCTCAGGTGAGTATACCAAAC | 8.47 | 3.44 | 4.72 | 1.61 | 2.44
TATACGGGGTCAAAGGCCAGAGTACGAATGTCGA | 6.78 | 4.48 | 4.43 | 1.72 | 5.21
GCTTACGGGTCAAAGGTCATAGCATGAATAGAAT | 7.46 | 3.56 |  | 1.04 | 3.19
CAAACAAGGTCAAAGGTCAAAGTCGAGCCAACCA | 8.75 | 4.5 |  | 2.79 | 5.62
CAAAATAGGTCAAAGGTCAAAGTCGAGCCAACCA | 7.97 | 2.84 | 4.79 | 1.18 | 2.93
TATACAGGGTCAAAGGTCAGAGTACGAATGTCGA | 7.28 | 3.34 |  | 1.79 | 4.33
CAAACGAGGTCACCGGAAGGTCAAAGTCCGCATG | 8.7 | 4.24 |  | 4.61 | 6
TTACCAAGGTCAAAGGTCGTTGATGCACGCCTTG | 6.63 | 3.96 | 4.73 | 2.76 | 4.36
CCTTAGGGGTCAAGGTTATAGCACGGGTGGTACG | 7.42 | 3.5 | 4.36 | 1.39 | 4.22

Sequence | PBM binding z-score [1] | PBM binding z-score [2] | PBM binding z-score [3] | PBM binding z-score [4] | PBM binding z-score [5]
TCTAGTGGGTCAAAGGTCACACACTCGAAATGCG | 7.49 | 2.07 | 4.61 | 1.7 | 2.84
CGTCAAAGGTCAAGGTCAGTGAAAGAGACTCGAA | 9.35 | 3.45 | 4.33 | 2.28 | 3.23
TGTCAAAGTTCAAAGGTCACGTAAGTATCCACAC | 9.03 | 4.57 |  | 1.88 | 5.69
CGTCAAAGGTCATAGGAGGTCAGTGAAGACAGAT | 8.6 | 3.88 |  | 1.85 | 3.84
CCTTAGGGGTCACTCCAGGTTATAGCATCGGAGT | 7.07 | 4.21 |  | 0.963 | 4.35
CGTCAAAGGTCAATGCTAGGTCAGTGAAAGCATT | 8.73 | 3.76 | 4.77 | 1.42 | 2.5
ATCGAAAGGTCAAAGGTGAGTATACCCACCCGAA | 8.44 | 3.46 | 4.31 | 0.712 | 2.97
TGTCAAAGGTCAAAGGTAACGTAAGTATCCACAC | 8.8 | 3.15 | 4.47 | 0.695 | 2.81
CAAACGAGGTCAAGAGGTCAAAGTCCGCTTCCCG | 8.65 | 4.19 |  | 4.11 | 6.32
TGTCAAAGTTCAAAGGTTACGTAAGTATCCACAC | 6.76 | 4.3 | 4.44 | 0.193 | 4.2
CGTCAAAGGTCAGCAGGTCAGTGAAAGCGACGTG | 8.73 | 2.54 | 3.92 | 0.878 | 1.62
CAAACAAGGTCACAGAGGTCAAAGTCCGTGCGTA | 9.05 | 4.67 | 5.03 | 4.36 | 9.97
ATCGAAAGGTCAAGGTGAGTATAGAGAAAGGGAA | 8.56 | 2.66 | 4.3 | 1.8 | 1.84
TCTCGGAGGTCACGAAAGGTCAGAGCTCGACATC | 9.26 | 3.38 |  | 2.36 | 3.58
CGTCCAAGGTCAAAGGTCATTGAAGAGATGACGG | 8.52 | 4.24 |  | 3.04 | 5.06
TCTAGTCGGTCAAAGGTCACACACTCGAAATGCG | 7.3 | 1.78 | 4.13 | 2.24 | 2.75
CAAACGAGGTCAAAGGTCAAAGTCGAGCCAACCA | 8.66 | 4.97 |  | 3.26 | 6.2
CGTCAAAGGTCAAAGGTCAGTGAAGAGATGACGG | 9.73 | 4.01 | 4.94 | 1.08 | 3.49
AATACGGGGTCATCGTAGGCCAGAGTACGCACAG | 7.15 | 4.86 | 4.99 | 2.62 | 6.13
